Our source for the growth values is PubChem BioAssay (NCI).

Holding throughout (test): NCI-60 one-dose screen, 48 h (100 = growth as untreated, 0 = no growth, -100 = all killed)
Conditions in all cases: 10 µM unless noted

Assay [1] deals with DU-145 prostate.
Assay [2] has as its system K-562 leukemia.
Assay [3] relates to MALME-3M melanoma.
Assay [4] deals with MDA-MB-231 breast.
Assay [5] has as its system RXF 393 renal.
Assay [6] deals with SF-268 CNS.
Assay [7] deals with SF-295 CNS.
For assay [8], the system named is SF-539 CNS.
Assay [9] relates to UACC-257 melanoma.
For assay [10], the system named is M14 melanoma.
In assay [11] the test system is HCT-15 colon.
Assay [12] relates to HT29 colon.
In assay [13] the test system is SNB-75 CNS.
Assay [14] concerns SNB-19 CNS.
For assay [15], the system named is U251 CNS.
For assay [16], the system named is PC-3 prostate.
Assay [17] deals with SK-MEL-5 melanoma.
In assay [18] the test system is UACC-62 melanoma.
Assay [19] concerns LOX IMVI melanoma.
The subject of assay [20] is SK-MEL-28 melanoma.

This is part of a sample that, as a whole, favours compounds with a hit. Of some 83,000 tested, about 20% had one in any assay.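 Testing used 96-well plates and a 48-hour single-concentration exposure. Example: -40 means 40% of the starting cells died.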 Values without a mark were called inactive. Activity calls are given as the source filed them. Rule for the calls: active = growth percent below 10; inactive = the rest.

As for `COc1ccc(/C=C2\CN(C(=O)C(Cl)Cl)C/C(=C\c3ccc(OC)cc3)C2=O)cc1`, the growth in assay [1] was -11.2% (active); in assay [2], 2.32% (active); in assay [3], -33.9% (active); in assay [4], 3.8% (active); in assay [5], -68.2% (active); in assay [6], 23.6%. For the same compound, the growth is -25.1% (active) in assay [7]; -40% (active) in assay [8]; 22.8% in assay [9]; -39% (active) in assay [10]; -14.4% (active) in assay [11]; 5.9% (active) in assay [12]. The growth was 21% in [13]; -10.9% (active) in [14]; -68.2% (active) in assay [15]; -8.13% (active) in assay [16]; -41% (active) in assay [17]; -66% (active) in assay [18]. Further, the growth in [19] was -77.8% (active); in assay [20] it was -12.5% (active).
With `Cc1ccnc(Nc2ccc([N+](=O)[O-])c(NCCN3CCOCC3)n2)c1`, the growth was 10.1% in [1]; 6.76% (active) in assay [2]; 89.3% in [3]; 42.4% in [4]; 70.4% in assay [5]; 31.9% in [6]. Besides, the growth is 35.8% in assay [7]; 6.71% (active) in assay [8]; 86.2% in [9]; 24.1% in [10]; 8.47% (active) in assay [11]; 10.9% in assay [12]. The growth in assay [13] is 56.8%; in assay [14] it was 58.3%; in [15], 23.2%; in assay [16], 12.2%; in assay [17], -3.36% (active); in [18] it was 37.3%. Also, the growth was 22.8% in [19] and 72% in [20].
As for `c1ccc2c(c1)CCCc1nnc3nc4ccccc4n3c1-2`, the growth in [1] is 39.9%; in assay [2], 31.4%; in assay [3], 53.5%; in assay [4], 38.5%; in assay [5] it was 46.7%; in assay [6] it was 44.5%. The growth was 30.7% in assay [7]; 69.5% in [8]; 37.6% in assay [9]; 28.3% in assay [10]; 40.2% in assay [11]; 31.4% in assay [12]. The growth was 45.4% in [13]; 56.5% in assay [14]; 38.5% in assay [15]; 37.1% in assay [16]; 56.5% in [17]; 57.7% in assay [18]. Also, the growth in assay [19] is 33.7%; in [20] it was 83.7%.
In the case of `O=C1/C(=C\c2ccccn2)c2ccccc2N1c1c(Cl)cccc1Cl`, the growth in assay [1] is -0.0912% (active); in [2], 9.42% (active); in assay [3], 67.3%; in [4], 15.7%; in [5], -35.2% (active); in assay [6], 7.81% (active). In addition, the growth is 12.3% in assay [7]; 1.27% (active) in assay [8]; 59.3% in assay [9]; -43.6% (active) in assay [10]; 12.6% in [11]; 10.8% in assay [12]. In addition, the growth in [13] was -28.2% (active); in [14] it was 34.8%; in assay [15], -2.48% (active); in [16], 31.4%; in [17], 23.7%; in assay [18], 24.9%. Moreover, the growth in [19] is -89.2% (active); in assay [20], 14.6%.
As to `COC(=O)N1CC(Oc2ccccn2)C2CC1c1ccccc1O2` (stereo not given), the growth in assay [1] was 115%; in assay [2] it was 114%; in assay [3], 104%; in assay [4] it was 89.7%; in assay [5], 95.1%; in [6] it was 102%. Besides, the growth in [7] is 104%; in assay [8], 99.4%; in [9] it was 88%; in [10] it was 102%; in [11] it was 98.8%; in assay [12], 103%. Moreover, the growth in assay [13] was 98.7%; in assay [14] it was 94.5%; in assay [15], 104%; in [16] it was 94.4%; in assay [17], 99.4%; in [18] it was 89.5%. Also, the growth was 96.8% in [19] and 94.8% in assay [20].
As to `COC(=O)c1nc(-c2ccccc2)oc1S(=O)(=O)NCC(c1ccc(Cl)cc1)N1CCOCC1` (stereo not given), the growth is 78.2% in assay [1]; 13.4% in assay [2]; 76.9% in [3]; 75.8% in assay [4]; 83.6% in assay [5]; 77% in assay [6]. Besides, the growth in assay [7] was 101%; in assay [8] it was 92.3%; in assay [9] it was 87.3%; in assay [10], 35%; in [11] it was 44.2%; in assay [12], 40%. For the same compound, the growth in assay [13] is 94.3%; in assay [14], 89.4%; in assay [15], 72.8%; in assay [16], 50%; in assay [17], 86.4%; in assay [18], 80.9%. Further, the growth is 48.7% in assay [19] and 94.3% in assay [20].
As to `NC(=O)c1c(NC(=O)c2cccc(C(F)(F)F)c2)sc2c1CCC(=O)C2`, the growth in assay [1] was 29.2%; in assay [2], -2.81% (active); in assay [3], -41% (active); in [4], -45.5% (active); in [5], -5.44% (active); in [6], 19%. Further, the growth was -12.9% (active) in [7]; -78.1% (active) in assay [8]; -6.24% (active) in assay [9]; -54% (active) in [10]; -21.2% (active) in assay [11]; 3.32% (active) in assay [12]. For the same compound, the growth in [13] is -75.9% (active); in assay [14] it was 11.6%; in [15], 7.56% (active); in assay [16], -29.8% (active); in [17] it was -56.3% (active); in assay [18] it was -45.4% (active). Besides, the growth in assay [19] was 5.08% (active); in assay [20] it was 20.7%.
Take `CCNc1nc(O)c(/C=C2\C=Nc3ncccc32)s1`: the growth in assay [1] was 9.93% (active); in [2] it was 26.3%; in assay [3], -6.17% (active); in assay [4], 10.7%; in assay [5], -39.3% (active); in assay [6], -5.81% (active). In addition, the growth in [7] was 4.95% (active); in assay [8], -64.2% (active); in assay [9] it was -15.9% (active); in [10], 0.692% (active); in assay [11] it was 16%; in assay [12], 4.26% (active). Also, the growth was -71.8% (active) in assay [13]; 9.99% (active) in assay [14]; -9.45% (active) in [15]; 2.3% (active) in assay [16]; 9.15% (active) in assay [17]; -16% (active) in assay [18]. The growth in [19] is 1.75% (active); in assay [20], -17.2% (active).
